Reference: PubChem BioAssay (NCATS)
Records with an inconclusive call do not appear. Calls of active or inactive are those of the source. The call rests on the fitted dose curve; in most records, active means well fitted curve in the direction sought with a large enough effect; inconclusive means small, poorly fitted or top-dose-only effect, or another doubt; inactive means no such curve, though single readings can be large; an effect the other way counts as inactive or inconclusive.

Key:
[1] = Quantitative High-Throughput drug screen in 47 multiple myeloma cell lines against the NCATS MIPE library collection: ARD_JJKsccE7 cell viability assay (AID 1918929)
Procedure, shortened: (§1)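 Approved and investigational drugs from MIPE 4.0 were added by pin tool to 500 cells per well. After 48 hours at 37C, ATP-based CellTiter-Glo luminescence indicated remaining viability.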

[2] = Quantitative High-Throughput drug screen in 47 multiple myeloma cell lines against the NCATS MIPE library collection: Karpas620_DSMZ cell viability assay (AID 1918959); further: nearly all actives have a fitted effect of over 30% in size
Procedure, shortened: (§2)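 Relative luminescence from CellTiter-Glo served as the viability signal, referenced to DMSO-treated (100%) and cell-free medium (0%) controls. Treatment lasted 48 hours at 37C with 500 cells per well.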

[3] = Quantitative High-Throughput drug screen in 47 multiple myeloma cell lines against the NCATS MIPE library collection: KMM1_JCRB cell viability assay (AID 1918960); further: nearly all actives have a fitted effect of over 30% in size
Procedure, shortened: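 Each line was plated at 500 cells/well and treated 48 h with library drugs. Viability came from CellTiter-Glo luminescence relative to DMSO and cell-free medium controls.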

[4] = Quantitative High-Throughput drug screen in 47 multiple myeloma cell lines against the NCATS MIPE library collection: Karpas417_ECACC cell viability assay (AID 1918961); conditions: Karpas417 myeloma viability, CellTiter-Glo ATP luminescence, 48 h; viability (% of DMSO): at 45.8 µM (top of the series)
Procedure, shortened: as §2

[5] = Quantitative High-Throughput drug screen in 47 multiple myeloma cell lines against the NCATS MIPE library collection: KHM11_PLB cell viability assay (AID 1918962); further: nearly all actives have a fitted effect of over 35% in size
Procedure, shortened: as §2

[6] = Quantitative High-Throughput drug screen in 47 multiple myeloma cell lines against the NCATS MIPE library collection: JIM3_ECACC cell viability assay (AID 1918963; further: nearly all actives have a fitted effect of over 35% in size)
Procedure, shortened: as §2

[7] = Quantitative High-Throughput drug screen in 47 multiple myeloma cell lines against the NCATS MIPE library collection: JIM1_ECACC cell viability assay (AID 1918964)
Procedure, shortened: as §1

[8] = Quantitative High-Throughput drug screen in 47 multiple myeloma cell lines against the NCATS MIPE library collection: INA6_PLB cell viability assay (AID 1918965; further: nearly all actives have a fitted effect of over 55% in size)
Procedure, shortened: as §2

[9] = Quantitative High-Throughput drug screen in 47 multiple myeloma cell lines against the NCATS MIPE library collection: JJN3_DSMZ cell viability assay (AID 1918966; further: nearly all actives have a fitted effect of over 50% in size)
Procedure, shortened: as §1

[10] = Quantitative High-Throughput drug screen in 47 multiple myeloma cell lines against the NCATS MIPE library collection: H1112_PLB cell viability assay (AID 1918967; further: nearly all actives have a fitted effect of over 30% in size)
Procedure, shortened: as §1

[11] = Quantitative High-Throughput drug screen in 47 multiple myeloma cell lines against the NCATS MIPE library collection: Karpas25_ECACC cell viability assay (AID 1918968; further: nearly all actives have a fitted effect of over 35% in size)
Procedure, shortened: as §1

[12] = Quantitative High-Throughput drug screen in 47 multiple myeloma cell lines against the NCATS MIPE library collection: KMS27_JCRB cell viability assay (AID 1918970); conditions: KMS27 myeloma cells, CellTiter-Glo ATP viability, 48 h; viability (% of DMSO): at 45.8 µM (top of the series); further: nearly all actives have a fitted effect of over 30% in size
Procedure, shortened: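 Each line is seeded at 500 cells per well and treated with library compounds for 48 hours under 37 °C, 5% CO2. CellTiter-Glo is then added for 5 min at room temperature before median relative luminescence is recorded.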

[13] = Quantitative High-Throughput drug screen in 47 multiple myeloma cell lines against the NCATS MIPE library collection: KMS12BM_JCRB cell viability assay (AID 1918971); further: nearly all actives have a fitted effect of over 35% in size
Procedure, shortened: (§3)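 qHTS of the MIPE 4.0 collection: 500 myeloma cells/well, 48 h drug exposure at 37C in 5% CO2, then CellTiter-Glo for 5 min at room temperature before luminescence reading.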

[14] = Quantitative High-Throughput drug screen in 47 multiple myeloma cell lines against the NCATS MIPE library collection: KMS12PE_JCRB cell viability assay (AID 1918972); further: nearly all actives have a fitted effect of over 30% in size
Procedure, shortened: as §2

[15] = Quantitative High-Throughput drug screen in 47 multiple myeloma cell lines against the NCATS MIPE library collection: KMS20_JCRB cell viability assay (AID 1918973); further: nearly all actives have a fitted effect of over 45% in size
Procedure, shortened: as §1

[16] = Quantitative High-Throughput drug screen in 47 multiple myeloma cell lines against the NCATS MIPE library collection: KMS26_JCRB cell viability assay (AID 1918975); further: nearly all actives have a fitted effect of over 45% in size
Procedure, shortened: as §3

[17] = Quantitative High-Throughput drug screen in 47 multiple myeloma cell lines against the NCATS MIPE library collection: MMM1_PLB cell viability assay (AID 1918976); further: nearly all actives have a fitted effect of over 35% in size
Procedure, shortened: (§4)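 Readout: median RLU from CellTiter-Glo after 5 min at room temperature. Preceding step was 48 h drug treatment of 500 cells/well at 37 °C, 5% CO2, with DMSO-only and media-only control wells.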

[18] = Quantitative High-Throughput drug screen in 47 multiple myeloma cell lines against the NCATS MIPE library collection: NCIH929_DSMZ cell viability assay (AID 1918978); further: nearly all actives have a fitted effect of over 35% in size
Procedure, shortened: as §4

[19] = Quantitative High-Throughput drug screen in 47 multiple myeloma cell lines against the NCATS MIPE library collection: MOLP8_DSMZ cell viability assay (AID 1918977); further: nearly all actives have a fitted effect of over 45% in size
Procedure, shortened: as §4

[20] = Quantitative High-Throughput drug screen in 47 multiple myeloma cell lines against the NCATS MIPE library collection: KMS21BM_JCRB cell viability assay (AID 1918974); conditions: ATP luminescence, 48 h; viability: at 45.8 µM (top of the series)
Procedure, shortened: as §1
Potency means the concentration at half of the fitted maximal effect.

## CCCCCCCCc1ccc(CCC(N)(CO)CO)cc1
[1]
  Potency: 14.8 µM (active)
[2]
  Potency: 8.33 µM (active)
[3]
  Potency: 6.62 µM (active)
[4]
  Potency: 6.62 µM (active)
[5]
  Potency: 8.33 µM (active)
[6]
  Potency: 13.2 µM (active)
[7]
  Potency: 5.9 µM (active)
[8]
  Potency: 8.33 µM (active)
[9]
  Potency: 18.7 µM (active)
[10]
  Potency: 18.7 µM (active)
[11]
  Potency: 5.9 µM (active)
[12]
  Potency: 6.62 µM (active)
[13]
  Potency: 14.8 µM (active)
[14]
  Potency: 7.43 µM (active)
[15]
  Potency: 3.72 µM (active)
[16]
  Potency: 16.6 µM (active)
[17]
  Potency: 13.2 µM (active)
[18]
  Potency: 7.43 µM (active)

## CC(=O)NCC(=O)N1[C@H]2CC[C@H]1c1cc(Nc3ncc(C(F)(F)F)c(NC4CCC4)n3)ccc12
[1]
  Potency: 1.66 µM (active)
[2]
  Potency: 1.32 µM (active)
[3]
  Potency: 3.72 µM (active)
[4]
  Potency: 0.118 µM (active)
[5]
  Potency: 0.526 µM (active)
[7]
  Potency: 0.332 µM (active)
[8]
  Potency: 0.935 µM (active)
[9]
  Potency: 2.64 µM (active)
[10]
  Potency: 16.6 µM (active)
[11]
  Potency: 1.87 µM (active)
[12]
  Potency: 0.166 µM (active)
[13]
  Potency: 9.35 µM (active)
[14]
  Potency: 0.105 µM (active)
[15]
  Potency: 1.32 µM (active)
[16]
  Potency: 5.26 µM (active)
[17]
  Potency: 1.66 µM (active)
[19]
  Potency: 2.64 µM (active)
[18]
  Potency: 0.935 µM (active)

## C[C@H](NCc1ccc(OCc2cccc(F)c2)cc1)C(N)=O
[1]
  Potency: 5.26 µM (active)
[2]
  Potency: 3.72 µM (active)
[3]
  Potency: 6.62 µM (active)
[4]
  Potency: 2.64 µM (active)
[5]
  Potency: 1.48 µM (active)
[6]
  Potency: 2.96 µM (active)
[7]
  Potency: 3.72 µM (active)
[8]
  Potency: 1.32 µM (active)
[9]
  Potency: 8.33 µM (active)
[10]
  Potency: 5.9 µM (active)
[11]
  Potency: 2.35 µM (active)
[12]
  Potency: 1.66 µM (active)
[13]
  Potency: 8.33 µM (active)
[14]
  Potency: 1.87 µM (active)
[15]
  Potency: 2.35 µM (active)
[16]
  Potency: 18.7 µM (active)
[17]
  Potency: 11.8 µM (active)
[18]
  Potency: 2.64 µM (active)

## NC(=O)Nc1cc(-c2ccc(CN3CCOCC3)cc2)sc1C(N)=O
[1]
  Potency: 0.935 µM (active)
[2]
  Potency: 6.62 µM (active)
[3]
  Potency: 4.18 µM (active)
[4]
  Potency: 0.0833 µM (active)
[5]
  Potency: 0.935 µM (active)
[6]
  Potency: 4.69 µM (active)
[7]
  Potency: 1.48 µM (active)
[8]
  Potency: 1.05 µM (active)
[9]
  Potency: 1.18 µM (active)
[10]
  Potency: 5.26 µM (active)
[11]
  Potency: 1.32 µM (active)
[13]
  Potency: 20.9 µM (active)
[14]
  Potency: 1.18 µM (active)
[15]
  Potency: 2.64 µM (active)
[20]
  Potency: 1.32 µM (active)
[16]
  Potency: 23.5 µM (active)
[17]
  Potency: 6.62 µM (active)
[18]
  Potency: 2.64 µM (active)

## COc1cccc2c1C(=O)c1c(O)c3c(c(O)c1C2=O)C[C@@](O)(C(C)=O)C[C@H]3O[C@H]1C[C@H](N)[C@H](O)[C@H](C)O1
[1]
  Potency: 0.235 µM (active)
[2]
  Potency: 0.0662 µM (active)
[3]
  Potency: 0.0743 µM (active)
[4]
  Potency: 0.0469 µM (active)
[5]
  Potency: 0.235 µM (active)
[6]
  Potency: 0.0935 µM (active)
[7]
  Potency: 0.0743 µM (active)
[9]
  Potency: 0.105 µM (active)
[10]
  Potency: 0.209 µM (active)
[11]
  Potency: 0.0372 µM (active)
[12]
  Potency: 0.0372 µM (active)
[13]
  Potency: 0.0662 µM (active)
[14]
  Potency: 0.0662 µM (active)
[15]
  Potency: 0.0526 µM (active)
[16]
  Potency: 0.296 µM (active)
[17]
  Potency: 0.166 µM (active)
[18]
  Potency: 0.0469 µM (active)

## Nc1nc(N)c2nc(-c3cccc(O)c3)c(-c3cccc(O)c3)nc2n1
[1]
  Potency: 8.33 µM (active)
[2]
  Potency: 11.8 µM (active)
[3]
  Potency: 3.72 µM (active)
[4]
  Potency: 1.32 µM (active)
[5]
  Potency: 3.32 µM (active)
[6]
  Potency: 9.35 µM (active)
[7]
  Potency: 1.87 µM (active)
[8]
  Potency: 2.35 µM (active)
[9]
  Potency: 18.7 µM (active)
[10]
  Potency: 7.43 µM (active)
[11]
  Potency: 4.69 µM (active)
[14]
  Potency: 13.2 µM (active)
[15]
  Potency: 7.43 µM (active)
[20]
  Potency: 7.43 µM (active)
[17]
  Potency: 20.9 µM (active)
[18]
  Potency: 4.18 µM (active)

## CN1CCCN(C(=O)c2cccc(-c3ccc(C=C4C(=O)Nc5ccc(Cl)cc54)o3)c2)CC1
[1]
  Potency: 8.33 µM (active)
[2]
  Potency: 9.35 µM (active)
[3]
  Potency: 18.7 µM (active)
[4]
  Potency: 3.72 µM (active)
[6]
  Potency: 26.4 µM (active)
[7]
  Potency: 6.62 µM (active)
[8]
  Potency: 7.43 µM (active)
[9]
  Potency: 18.7 µM (active)
[10]
  Potency: 26.4 µM (active)
[11]
  Potency: 8.33 µM (active)
[12]
  Potency: 3.32 µM (active)
[13]
  Potency: 23.5 µM (active)
[14]
  Potency: 7.43 µM (active)
[15]
  Potency: 4.69 µM (active)
[20]
  Potency: 7.43 µM (active)
[16]
  Potency: 18.7 µM (active)
[17]
  Potency: 8.33 µM (active)
[19]
  Potency: 4.18 µM (active)
[18]
  Potency: 20.9 µM (active)

## CN[C@H]1[C@@H](O)[C@@H]2O[C@@H]3O[C@H](C)CC(=O)[C@]3(O)O[C@@H]2[C@@H](NC)[C@H]1O
[1]
  Potency: 0.469 µM (active)
[2]
  Potency: 0.743 µM (active)
[3]
  Potency: 0.372 µM (active)
[4]
  Potency: 0.469 µM (active)
[5]
  Potency: 8.33 µM (active)
[7]
  Potency: 0.662 µM (active)
[8]
  Potency: 2.96 µM (active)
[9]
  Potency: 0.105 µM (active)
[10]
  Potency: 2.64 µM (active)
[11]
  Potency: 0.0743 µM (active)
[13]
  Potency: 9.35 µM (active)
[14]
  Potency: 0.833 µM (active)
[20]
  Potency: 0.418 µM (active)
[16]
  Potency: 1.66 µM (active)
[17]
  Potency: 1.66 µM (active)
[19]
  Potency: 11.8 µM (active)
[18]
  Potency: 0.935 µM (active)

## CN(C)CC(=O)N1CCC(c2ccc(NC(=O)c3ncc(C#N)[nH]3)c(C3=CCCCC3)c2)CC1
[1]
  Potency: 3.32 µM (active)
[2]
  Potency: inactive
[3]
  Potency: inactive
[4]
  Potency: 2.35 µM (active)
[5]
  Potency: 20.9 µM (active)
[7]
  Potency: 5.26 µM (active)
[8]
  Potency: 14.8 µM (active)
[10]
  Potency: 18.7 µM (active)
[11]
  Potency: 23.5 µM (active)
[13]
  Potency: inactive
[14]
  Potency: 5.26 µM (active)
[15]
  Potency: 13.2 µM (active)
[18]
  Potency: 16.6 µM (active)
